Some test systems named below: HCT-15 colon; HT29 colon; SNB-75 CNS; SNB-19 CNS; U251 CNS; PC-3 prostate; SK-MEL-5 melanoma; UACC-62 melanoma; LOX IMVI melanoma; SK-MEL-28 melanoma.
Common to all, as to test: NCI-60 one-dose screen, 48 h (100 = growth as untreated, 0 = no growth, -100 = all killed)
Conditions in all cases: 10 µM unless noted

Structures are written as SMILES. The panel holds about 83,000 compounds, 20% with a hit somewhere; the sample as a whole holds those more often.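 Results are percent growth after 48 hours of single-concentration exposure. 100 means growth as in untreated cells, lower positive values show inhibition; negative values down to -100 show cell death.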 A number with no mark means an inactive call. Active and inactive are the calls of the source. The calls were made as follows: active = growth percent below 10; inactive = the rest.

`O=C(c1ccc(O)c(C(=O)N2Cc3ccc(OCCC[P+](c4ccccc4)(c4ccccc4)c4ccccc4)cc3C2)c1)N1Cc2cccc(F)c2C1`: the growth is 97.6% in the test with HCT-15 colon; 101% in the test with HT29 colon; 95.4% in the test on SNB-75 CNS; 38.1% in the test with SNB-19 CNS; 56.8% in the test on U251 CNS; 78.9% with PC-3 prostate. In addition, the growth was 29.3% in the test with SK-MEL-5 melanoma, 45.5% in the test on UACC-62 melanoma, 67.1% with LOX IMVI melanoma and 58% in the test on SK-MEL-28 melanoma.

As for `O=C(Nc1ccc2c(ccn2Cc2ccccn2)c1)c1ccnnc1`, the growth was 111% in the test on HCT-15 colon; 103% with HT29 colon; 56% with SNB-75 CNS; 102% with SNB-19 CNS; 108% in the test with U251 CNS; 91.4% in the test on PC-3 prostate. Moreover, the growth with SK-MEL-5 melanoma was 98.9%; in the test on UACC-62 melanoma it was 86.3%; in the test with LOX IMVI melanoma, 101%; in the test with SK-MEL-28 melanoma it was 108%.

In the case of `Cc1ccc(-c2nnc(SCc3ccc(O)c4ncccc34)n2-c2ccccc2)cc1`, the growth with HCT-15 colon was 6.13% (active); in the test on HT29 colon, 36%; in the test on SNB-75 CNS it was -5.25% (active); in the test on SNB-19 CNS it was 9.09% (active); in the test on U251 CNS, -2.5% (active); with PC-3 prostate, 5.96% (active). The growth in the test with SK-MEL-5 melanoma was -28.2% (active); in the test on UACC-62 melanoma it was -27.7% (active); in the test on LOX IMVI melanoma, 3.35% (active); with SK-MEL-28 melanoma it was 23%.

Turning to `CN1c2ccccc2Sc2cc(C=C(C#N)C#N)ccc21`, the growth was 101% with HCT-15 colon; 111% in the test on HT29 colon; 79.8% in the test on SNB-75 CNS; 97.6% with SNB-19 CNS; 98% in the test with U251 CNS; 105% in the test with PC-3 prostate. In addition, the growth is 100% in the test with SK-MEL-5 melanoma, 46.5% in the test on UACC-62 melanoma, 87.3% with LOX IMVI melanoma and 104% with SK-MEL-28 melanoma.

On to `COc1cc(OC)c(/C=C/S(=O)(=O)Cc2ccc(OC)c(NC(=O)CCC(=O)NO)c2)c(OC)c1`, for which the growth with HCT-15 colon is 8.57% (active); in the test on HT29 colon it was 3.2% (active); in the test with SNB-75 CNS, 31.6%; in the test with SNB-19 CNS it was 23%; with U251 CNS, 14.6%; in the test with PC-3 prostate, 28.7%. For the same molecule, the growth is -31.6% (active) in the test with SK-MEL-5 melanoma, 13.8% with UACC-62 melanoma, 10.4% in the test on LOX IMVI melanoma and 60% with SK-MEL-28 melanoma.

`N#Cc1cnc2ccc(-c3cnc(N)nc3)cc2c1N1CCc2cc(F)c(Cl)cc21`: the growth in the test on HCT-15 colon was 4.26% (active); in the test on HT29 colon, 11.4%; with SNB-75 CNS it was 19.1%; in the test with SNB-19 CNS, 12.2%; with U251 CNS it was 10.3%; in the test with PC-3 prostate it was 2.78% (active). Further, the growth in the test with SK-MEL-5 melanoma was -92.3% (active); with UACC-62 melanoma, -17.2% (active); with LOX IMVI melanoma it was 2.73% (active); in the test on SK-MEL-28 melanoma it was 7.06% (active).

Turning to `Cn1ccnc1C(=O)/C=C/c1ccc(CNC(=O)c2ccc(Cl)cc2)cc1`, the growth in the test with HCT-15 colon is -14.5% (active); in the test on HT29 colon it was -16.3% (active); with SNB-75 CNS, 56%; in the test with SNB-19 CNS, 11.1%; in the test with U251 CNS, 7.03% (active); with PC-3 prostate, 19.9%. Also, the growth is 32.6% in the test with SK-MEL-5 melanoma, 5.76% (active) with UACC-62 melanoma, -89.2% (active) in the test on LOX IMVI melanoma and 45.2% in the test with SK-MEL-28 melanoma.

Turning to `COc1ccc(-c2nc3cc(Cl)c(Cl)cc3n2CC(=O)N=Nc2c(O)[nH]c3ccc(OC)cc23)cc1`, the growth in the test on HCT-15 colon is 43.7%; with HT29 colon, 55.2%; in the test with SNB-75 CNS it was 65.3%; in the test on SNB-19 CNS, 80%; in the test on U251 CNS, 77.8%; in the test with PC-3 prostate, 63.8%. Also, the growth with SK-MEL-5 melanoma is 61.2%; in the test on UACC-62 melanoma, 53.4%; in the test on LOX IMVI melanoma it was 7.13% (active); in the test with SK-MEL-28 melanoma, 48.6%.

Turning to `C=CCn1c(SCC(=O)Nc2ccc(C(=O)/C=C/c3ccc(Cl)cc3)cc2)nnc1-c1c[nH]c2ccccc12`, the growth was 62.9% with HCT-15 colon; 88.7% with HT29 colon; 93.5% in the test with SNB-75 CNS; 76.1% in the test with SNB-19 CNS; 76.3% with U251 CNS; 58.4% with PC-3 prostate. In addition, the growth in the test on SK-MEL-5 melanoma was 42.9%; in the test on UACC-62 melanoma, 57.4%; in the test with LOX IMVI melanoma, 1.53% (active); in the test on SK-MEL-28 melanoma it was 90.2%.

As to `O=C(Nc1ccc(N=Cc2c(O)[nH]c3ccccc23)cc1)Nc1nccs1`, the growth in the test with HCT-15 colon is 29%; in the test with HT29 colon, 17.9%; in the test with SNB-75 CNS it was 33.4%; in the test with SNB-19 CNS, 31%; with U251 CNS, 42%; in the test on PC-3 prostate it was 68.6%. Also, the growth was 26.8% with SK-MEL-5 melanoma, 24.9% in the test on UACC-62 melanoma, 35.1% with LOX IMVI melanoma and 61.3% in the test on SK-MEL-28 melanoma.

Regarding `Nc1nc(Nc2ccccc2SSc2ccccc2Nc2nc(N)nc(-c3ccc4ccccc4c3)n2)nc(-c2ccc3ccccc3c2)n1`, the growth in the test on HCT-15 colon was 66.9%; in the test on HT29 colon, 102%; in the test on SNB-75 CNS it was 45.9%; with SNB-19 CNS, 92.9%; with U251 CNS, 45.7%; in the test with PC-3 prostate, 45.5%. Besides, the growth in the test on SK-MEL-5 melanoma is 92.3%; with UACC-62 melanoma it was 85%; with LOX IMVI melanoma, -70.7% (active); in the test on SK-MEL-28 melanoma, 102%.

`O=C(CCC(=O)N1CCOCC1)OCCCCCCSc1ccc([N+](=O)[O-])c2nonc12`: the growth in the test on HCT-15 colon was -67.4% (active); in the test on HT29 colon it was -34.2% (active); in the test on SNB-75 CNS, 36.4%; in the test with SNB-19 CNS, 25.1%; with U251 CNS it was -29.8% (active); with PC-3 prostate, 2.96% (active). Also, the growth in the test with SK-MEL-5 melanoma was 27.9%; with UACC-62 melanoma, -64.6% (active); in the test on LOX IMVI melanoma it was -82.2% (active); in the test on SK-MEL-28 melanoma it was -36.9% (active).

For `COc1ccc(NC(=O)CSc2nnc(-c3ccc4nc(-c5ccccc5)[nH]c4c3)o2)cc1`, the growth was 92.2% in the test on HCT-15 colon; 108% in the test with HT29 colon; 101% in the test on SNB-75 CNS; 102% in the test with SNB-19 CNS; 102% in the test on U251 CNS; 105% in the test with PC-3 prostate. The growth in the test on SK-MEL-5 melanoma is 85.9%; with UACC-62 melanoma, 95%; in the test with LOX IMVI melanoma, 101%; with SK-MEL-28 melanoma it was 99.7%.

Source of the values: PubChem BioAssay (NCI).
